Holding throughout (experiment): NCI-60 one-dose screen, 48 h (100 = growth as untreated, 0 = no growth, -100 = all killed)
Holding throughout (conditions): 10 µM unless noted

For experiment [1], the system named is DU-145 prostate.
The subject of experiment [2] is K-562 leukemia.
Experiment [3] has as its system MALME-3M melanoma.
Experiment [4] has as its system MDA-MB-231 breast.
Experiment [5] concerns RXF 393 renal.
Experiment [6] has as its system SF-268 CNS.
The subject of experiment [7] is SF-295 CNS.
Experiment [8] relates to SF-539 CNS.
For experiment [9], the system named is M14 melanoma.
Experiment [10] deals with HCT-15 colon.
Experiment [11] relates to HT29 colon.
Experiment [12] deals with SNB-75 CNS.
In experiment [13] the test system is SNB-19 CNS.
Experiment [14] has as its system U251 CNS.
Experiment [15] concerns PC-3 prostate.
Experiment [16] concerns SK-MEL-5 melanoma.
Experiment [17] has as its system UACC-62 melanoma.
Experiment [18] deals with LOX IMVI melanoma.
Experiment [19] concerns SK-MEL-28 melanoma.

Compounds without any hit were thinned out: in the full panel of roughly 83,000, 20% have a hit.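 How to read the values: 0–100, growth inhibition (40 = 60% inhibited); 0, no net growth; -100 to 0, cell death (-40 = 40% of starting cells died; -100 = all dead).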 Unmarked numbers belong to inactive results. Active and inactive are the calls of the source. The calls were made as follows: active = growth percent below 10; inactive = the rest.

In the case of `C=CC(=O)N(C)[C@H]1C[C@H]2OC(C)(C1OC)n1c3ccccc3c3c4c(c5c6ccccc6n2c5c31)C(=O)NC4` (stereo partly drawn), the growth in experiment [1] is 28.7%; in experiment [2] it was 4.26% (active); in experiment [3], -46.7% (active); in [4] it was 7.42% (active); in experiment [5], -90.1% (active); in experiment [6] it was 6.45% (active). The growth was -27% (active) in experiment [7]; -49.1% (active) in experiment [8]; -1.74% (active) in experiment [9]; -46.5% (active) in experiment [10]; 3.17% (active) in experiment [11]; -16.8% (active) in experiment [12]. The growth in experiment [13] is -1.51% (active); in experiment [14], -35.8% (active); in experiment [15] it was 17.5%; in experiment [16], -94.3% (active); in [17] it was -28.1% (active); in experiment [18], -55.6% (active). Further, the growth in experiment [19] was 5.52% (active).
As for `[2H]C1([2H])[C@H](C)O[C@H](C)C([2H])([2H])N1c1ccc(NC(=O)c2cccc(-c3ccc(OC(F)(F)F)cc3)c2C)cn1`, the growth was 80.1% in [1]; 38.2% in [2]; 68.2% in experiment [3]; 74.9% in [4]; 90% in experiment [5]; 71.6% in experiment [6]. Moreover, the growth is 73.3% in experiment [7]; 81.6% in experiment [8]; 77% in [9]; 84.2% in experiment [10]; 61.2% in experiment [11]; 72.1% in experiment [12]. In addition, the growth in experiment [13] was 65.7%; in experiment [14], 65.3%; in [15], 62.1%; in [16], 53.9%; in [17] it was 52.8%; in experiment [18], 68.4%. Further, the growth in [19] was 89.2%.
Take `Cc1cc(N2CCCC2)nc(N(CCCNc2ccnc3cc(Cl)ccc23)Cc2ccc3c(c2)OCO3)n1`: the growth in experiment [1] was 27.9%; in experiment [2], -15.4% (active); in experiment [3], -76.9% (active); in [4], 4.2% (active); in experiment [5], -66.1% (active); in [6], 31.2%. The growth was -62% (active) in [7]; -90.5% (active) in experiment [8]; -83.4% (active) in experiment [9]; 3.01% (active) in experiment [10]; -23.9% (active) in [11]; 3.65% (active) in experiment [12]. Further, the growth in experiment [13] was 23.5%; in experiment [14] it was -9.48% (active); in experiment [15] it was 20.7%; in experiment [16] it was -96.8% (active); in [17], -32.9% (active); in experiment [18], -78.3% (active). Besides, the growth in experiment [19] was -82% (active).
Regarding `CN1CCN(c2nc(NCCNc3ccnc4cc(Cl)ccc34)c3ccccc3n2)CC1`, the growth in experiment [1] was 34.6%; in experiment [2], -14.1% (active); in experiment [3] it was -57.4% (active); in experiment [4], -10.8% (active); in experiment [5], -35.8% (active); in experiment [6], 32.6%. Besides, the growth in experiment [7] is -38.7% (active); in [8], -78.4% (active); in experiment [9], -63.3% (active); in experiment [10], 16.1%; in [11] it was 0.651% (active); in [12] it was 74.7%. The growth was 34.8% in experiment [13]; 9.01% (active) in experiment [14]; 30.4% in experiment [15]; -97.5% (active) in [16]; -55.1% (active) in [17]; -56% (active) in [18]. Also, the growth in experiment [19] is -58.5% (active).
`N#CC(C#N)=NO`: the growth is 111% in [1]; 108% in experiment [2]; 99% in experiment [3]; 108% in experiment [4]; 105% in experiment [5]; 100% in experiment [6]. The growth in [7] is 101%; in [8], 99.8%; in [9], 110%; in experiment [10] it was 104%; in experiment [11], 91.7%; in experiment [12] it was 89.1%. In addition, the growth was 102% in experiment [13]; 95.2% in [14]; 71.8% in [15]; 108% in experiment [16]; 95.8% in experiment [18]; 110% in experiment [19].
For the molecule `N#Cc1cc2[nH]c3ccc(OC(F)(F)F)cc3c2oc1=O`, the growth was 99.4% in experiment [1]; 28.8% in experiment [2]; 79.6% in experiment [3]; 84.6% in experiment [4]; 76.8% in experiment [5]; 75.5% in experiment [6]. Further, the growth is 80.3% in experiment [7]; 90% in experiment [8]; 68.4% in experiment [9]; 58.8% in experiment [10]; 79.6% in experiment [11]; 53.6% in experiment [12]. Moreover, the growth in [13] was 93.6%; in [14], 73.2%; in experiment [15] it was 60.3%; in [16], 70.8%; in [17] it was 88.9%; in [18], 74.5%. Further, the growth in experiment [19] is 93%.
For `Cc1cc2c(-c3nc4ccccn4c3Nc3cccc4ccccc34)c(O)c(O)cc2c(O)c1-c1c(C)cc2c(-c3nc4ccccn4c3Nc3cccc4ccccc34)c(O)c(O)cc2c1O`, the growth is 31.4% in experiment [1]; 15.2% in experiment [2]; 10.8% in experiment [3]; 23.3% in [4]; 39.6% in [5]; 30.9% in experiment [6]. The growth in [7] is 13.1%; in experiment [8], 20.4%; in experiment [9] it was 27.2%; in [10], 41.4%; in [11], 27.5%; in experiment [12], 30%. The growth in [14] was 12.9%; in experiment [15] it was 16%; in experiment [16], 1.82% (active); in experiment [17], 1.11% (active); in experiment [18], 9.84% (active); in experiment [19], 34.5%.
Regarding `COc1c(C(NC(=O)c2ccccc2)c2sccc2C)cc(Cl)c2cccnc12` (stereo not drawn), the growth in experiment [1] was 108%; in [2], 105%; in experiment [3], 108%; in experiment [4] it was 88.4%; in [6], 100%; in [7] it was 103%. The growth in experiment [8] is 106%; in [9], 103%; in experiment [10], 101%; in experiment [11], 94.1%; in experiment [12], 88.4%; in experiment [13], 118%. The growth in [14] is 88.6%; in experiment [15] it was 83.2%; in experiment [16], 98.4%; in [17], 93%; in [18], 98.1%.

The record behind these values is PubChem BioAssay (NCI).
